Experiment [1] can be described thus: compounds binding Alexa647 anti-His antibody – biochemical, small-molecule microarray, 635 nm fluorescence, artefact control for SMM control protein annotation, primary screen (AID 1128).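 Also: score merges feature fluorescence with signal-to-noise for each printed compound spot.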 As to conditions: higher = more signal.
Experiment [2] has as its system Human papillomavirus type 1a E7 protein (residues 1-88). The experiment can be described thus: HPV1a E7 small-molecule binders, primary screen, biochemical, small-molecule microarray, residues 1-88, 635 nm (AID 1129). Particulars: small-molecule microarray binding, fluorescence 635 nm; higher = more signal.
The target in experiment [3] is Focal adhesion kinase 1 (Homo sapiens) (UniProt Q05397). The experiment can be described thus: PTK2 protein binding on printed compound slides – biochemical, small-molecule microarray, 635/667 nm fluorescence, BSA, DTT, primary screen (AID 1130).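 Also: composite of spot emission at 667 nm and signal to noise over triplicate slides.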 Particulars: 635 nm fluorescence, higher = more signal.
Chain of Focal adhesion kinase 1 (Homo sapiens) (Q05397 whole entry, looked up): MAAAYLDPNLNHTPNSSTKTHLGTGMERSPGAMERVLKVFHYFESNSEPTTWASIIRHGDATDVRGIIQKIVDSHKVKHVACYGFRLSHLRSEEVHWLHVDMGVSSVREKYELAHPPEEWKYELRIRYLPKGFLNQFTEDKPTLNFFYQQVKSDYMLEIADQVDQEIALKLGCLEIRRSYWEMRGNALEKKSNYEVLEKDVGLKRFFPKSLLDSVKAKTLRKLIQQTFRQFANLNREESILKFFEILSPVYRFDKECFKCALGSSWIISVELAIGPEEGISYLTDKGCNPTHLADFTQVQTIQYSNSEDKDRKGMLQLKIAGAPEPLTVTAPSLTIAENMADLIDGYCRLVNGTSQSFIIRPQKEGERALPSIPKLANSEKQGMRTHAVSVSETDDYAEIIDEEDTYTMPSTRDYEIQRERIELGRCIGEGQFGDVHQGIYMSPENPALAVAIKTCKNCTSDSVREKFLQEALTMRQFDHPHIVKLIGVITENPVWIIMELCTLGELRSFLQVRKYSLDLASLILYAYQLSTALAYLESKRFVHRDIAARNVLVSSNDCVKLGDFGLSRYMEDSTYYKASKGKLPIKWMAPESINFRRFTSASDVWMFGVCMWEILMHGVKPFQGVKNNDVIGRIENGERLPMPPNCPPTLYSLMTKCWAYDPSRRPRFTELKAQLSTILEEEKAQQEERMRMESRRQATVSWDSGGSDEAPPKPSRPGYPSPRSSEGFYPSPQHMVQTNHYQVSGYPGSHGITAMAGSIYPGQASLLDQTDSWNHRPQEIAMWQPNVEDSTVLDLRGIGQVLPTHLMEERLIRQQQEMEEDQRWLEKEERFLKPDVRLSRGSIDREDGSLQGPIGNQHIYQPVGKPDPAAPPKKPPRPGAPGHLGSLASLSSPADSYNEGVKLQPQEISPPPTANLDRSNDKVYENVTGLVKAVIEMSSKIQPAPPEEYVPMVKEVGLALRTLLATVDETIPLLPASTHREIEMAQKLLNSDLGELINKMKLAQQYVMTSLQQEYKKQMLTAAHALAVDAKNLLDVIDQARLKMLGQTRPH
For experiment [4], the system named is Fibrinogen (Alexa647-labelled). The experiment can be described thus: Alexa647-fibrinogen binding to printed small molecules – biochemical, small-molecule microarray, 635/667 nm fluorescence, artefact control for SMM control-protein annotation, profiling panel (AID 1131).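 Also: z-score merges 667 nm fluorescence with per-spot signal-to-noise over triplicate slides.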 Particulars: fibrinogen-A647 binding fluorescence, higher = more signal.
The target in experiment [5] is Follistatin (Homo sapiens) (UniProt P19883). Description: FST protein binding to printed compounds – biochemical, small-molecule microarray, 635/667 nm fluorescence, primary screen (AID 1132). As to conditions: 635 nm fluorescence, higher = more signal.
Chain of Follistatin (Homo sapiens) (P19883 whole entry, looked up): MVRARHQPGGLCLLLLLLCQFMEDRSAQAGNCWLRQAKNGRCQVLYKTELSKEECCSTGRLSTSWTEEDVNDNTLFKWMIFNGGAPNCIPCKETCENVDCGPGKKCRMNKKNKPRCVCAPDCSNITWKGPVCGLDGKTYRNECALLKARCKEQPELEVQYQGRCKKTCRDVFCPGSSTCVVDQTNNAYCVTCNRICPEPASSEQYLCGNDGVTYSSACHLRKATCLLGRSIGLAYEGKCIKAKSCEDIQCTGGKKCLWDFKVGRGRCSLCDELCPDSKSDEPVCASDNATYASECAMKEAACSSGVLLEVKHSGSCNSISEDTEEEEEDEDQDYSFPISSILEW
Experiment [6] concerns the target Fibroblast growth factor 2 (Homo sapiens) (UniProt P09038). The experiment can be described thus: basic fibroblast growth factor binding to printed compounds – biochemical, small-molecule microarray, 635/667 nm fluorescence, primary screen (AID 1133). Particulars: FGF2, fluorescence 635/667, higher = more signal.
A short description of experiment [7]: JC-1 mitochondrial potential readout, lung cancer cells – cell-based, A549, JC-1 fluorescence, basal, 24 h, 100 nL, profiling panel (AID 1138).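 Also: A549 lung adenocarcinoma cells under basal conditions with no added stimulus; test concentration not given here.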 Particulars: higher = more signal.
Another experiment deals with Lefty1. The experiment can be described thus: Lefty1 protein binding to printed compounds – biochemical, small-molecule microarray, 635/667 nm fluorescence, primary screen (AID 1139). As to conditions: fluorescence 635/667, higher = more signal.
Experiment [8] concerns wheat germ agglutinin (Triticum aestivum), Alexa647-labelled. Description: Alexa647-WGA lectin binding to printed small molecules – biochemical, small-molecule microarray, 635/667 nm fluorescence, artefact control for SMM control-protein annotation, profiling panel (AID 1140).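 Also: score merges 667 nm feature emission with signal to noise over triplicate slides.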 As to conditions: WGA-A647 binding, 635 nm fluorescence, higher = more signal.
For experiment [9], the target named is Luciferin 4-monooxygenase (Photinus pyralis) (UniProt P08659). Description: inhibition of purified Photinus pyralis luciferase – biochemical, luminescence, purified enzyme, 2006 set, primary screen (AID 1141).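 Also: cell-free assay with purified firefly luciferase at 100 ng per well in PBS; test concentration not given here.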 Particulars: purified firefly luciferase, SteadyGlo luminescence, 30 min; higher = more signal, called active from +8 up or from −8 down.
Chain of Luciferin 4-monooxygenase (Photinus pyralis) (P08659 whole entry, looked up): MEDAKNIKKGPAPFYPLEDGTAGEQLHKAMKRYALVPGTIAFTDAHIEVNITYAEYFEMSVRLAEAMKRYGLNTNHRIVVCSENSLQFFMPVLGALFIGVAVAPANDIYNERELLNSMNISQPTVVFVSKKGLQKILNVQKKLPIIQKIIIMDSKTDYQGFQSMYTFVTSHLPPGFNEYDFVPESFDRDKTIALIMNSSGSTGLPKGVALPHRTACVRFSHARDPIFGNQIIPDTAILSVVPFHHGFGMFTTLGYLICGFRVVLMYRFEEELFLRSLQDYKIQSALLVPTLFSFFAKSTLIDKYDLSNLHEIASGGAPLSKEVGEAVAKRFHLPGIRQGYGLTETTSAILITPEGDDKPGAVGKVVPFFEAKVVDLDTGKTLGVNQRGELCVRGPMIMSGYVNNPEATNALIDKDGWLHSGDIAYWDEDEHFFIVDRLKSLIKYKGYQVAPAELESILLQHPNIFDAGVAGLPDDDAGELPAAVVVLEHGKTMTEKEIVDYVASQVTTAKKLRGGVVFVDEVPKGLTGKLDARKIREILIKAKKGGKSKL
The subject of experiment [10] is Wnt5a (protein binding on small-molecule microarray). Description: small molecules binding Wnt5a protein – biophysical, small-molecule microarray, 635/667 nm fluorescence, primary screen (AID 1142).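 Also: fluorescence read at 667 nm with signal to noise per printed feature.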 Particulars: 635 nm fluorescence, higher = more signal.
Experiment [11] can be described thus: ATP-based viability of Huh7 replicon cells – cell-based, CellTiter-Glo luminescence, basal, 48 h, cytotoxicity control for HCV replication inhibitor project, primary screen (AID 1143).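 Also: Huh7 hepatoma cells carrying a hepatitis C replication reporter with no stimulus; test concentration not given here.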 As to conditions: higher = more signal, called active from +8 up or from −8 down.
Experiment [12] is described as follows: Pseudomonas biofilm growth suppression – PAO1 strain, BacTiter-Glo luminescence, LB-PBS, primary screen (AID 1144). As to conditions: P. aeruginosa PAO1 biofilm, 12 h, higher = more signal.
A short description of experiment [13]: basal CRE-LacZ reporter activity in PC12 – cell-based, unstimulated, primary screen (AID 1145). Particulars: no forskolin, luminescence, 4.5 h, higher = more signal, called active from +8 up or from −8 down.
Experiment [14] can be described thus: forskolin-driven CRE-LacZ activity in PC12 – cell-based, CRE-LacZ reporter, forskolin-stimulated, primary screen (AID 1146).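 Also: PC12 cells with 6xCRE LacZ reporter stimulated by forskolin 10 µM; beta-galactosidase reporter signal reflecting CREB driven transcription.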 Particulars: luminescence, 4.5 h, higher = more signal, called active from +8 up or from −8 down.
In experiment [15] the target is Streptavidin (Streptomyces avidinii) (UniProt P22629). Description: compounds binding control protein streptavidin – biophysical, small-molecule microarray, 635/667 nm fluorescence, artefact control for SMM compound annotation, primary screen (AID 1147).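 Also: signal reflects streptavidin binding to arrayed compounds as a control protein.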 As to conditions: higher = more signal.
Chain of Streptavidin (Streptomyces avidinii) (P22629 whole entry, looked up): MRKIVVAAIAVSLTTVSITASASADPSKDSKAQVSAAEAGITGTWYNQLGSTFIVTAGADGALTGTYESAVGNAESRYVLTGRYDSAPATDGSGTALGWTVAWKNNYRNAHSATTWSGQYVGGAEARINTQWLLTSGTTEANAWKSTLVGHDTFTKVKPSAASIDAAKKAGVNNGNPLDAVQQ
Experiment [16] is described as follows: probe aInhba binding on compound microarray – biochemical, small-molecule microarray, 635/667 nm fluorescence, primary screen (AID 1148).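 Also: score merges 667nm spot fluorescence with signal-to-noise for antibody binding to printed compounds.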 Particulars: higher = more signal.
Experiment [17] concerns the target Torsin-1A (Homo sapiens) (UniProt O14656). Description: TOR1A wild-type binding on microarray – cell lysate, small-molecule microarray, lysate, 635/667 nm, primary screen (AID 1149). Particulars: COS7 hTOR1A-WT lysate, 635 nm fluorescence, higher = more signal.
The target is the same in experiment [18]. Description: torsin A mutant lysate binding on microarrays – cell lysate, small-molecule microarray, COS7 lysate, 635/667 nm fluorescence, primary screen (AID 1150).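 Also: score pools 667 nm emission and signal to noise measuring lysate protein binding.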 As to conditions: COS7 hTOR1A mutant lysate, 635 nm fluorescence, higher = more signal.
Experiment [19] has as its system Sonic hedgehog protein (Shh). Description: Sonic hedgehog microarray binding compounds – biochemical, small-molecule microarray, 635/667 nm fluorescence, primary screen (AID 1151).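 Also: Shh protein binding to compounds spotted on small-molecule microarray slides; score combines spot fluorescence intensity with signal-to-noise across triplicate slides.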 Particulars: 635 nm fluorescence, higher = more signal.

Activity calls are given as the source filed them. Unless noted, no rule for the calls is given here.

Chain of Fibroblast growth factor 2 (Homo sapiens) (P09038 whole entry, looked up): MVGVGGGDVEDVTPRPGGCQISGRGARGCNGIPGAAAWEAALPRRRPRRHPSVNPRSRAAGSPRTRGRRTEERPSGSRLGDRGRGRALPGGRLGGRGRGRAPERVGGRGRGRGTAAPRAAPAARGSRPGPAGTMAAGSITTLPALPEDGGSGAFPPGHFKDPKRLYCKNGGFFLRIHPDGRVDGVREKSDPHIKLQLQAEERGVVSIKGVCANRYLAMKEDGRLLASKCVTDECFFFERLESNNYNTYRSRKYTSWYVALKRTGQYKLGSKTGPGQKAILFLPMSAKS
Chain of Torsin-1A (Homo sapiens) (O14656 whole entry, looked up): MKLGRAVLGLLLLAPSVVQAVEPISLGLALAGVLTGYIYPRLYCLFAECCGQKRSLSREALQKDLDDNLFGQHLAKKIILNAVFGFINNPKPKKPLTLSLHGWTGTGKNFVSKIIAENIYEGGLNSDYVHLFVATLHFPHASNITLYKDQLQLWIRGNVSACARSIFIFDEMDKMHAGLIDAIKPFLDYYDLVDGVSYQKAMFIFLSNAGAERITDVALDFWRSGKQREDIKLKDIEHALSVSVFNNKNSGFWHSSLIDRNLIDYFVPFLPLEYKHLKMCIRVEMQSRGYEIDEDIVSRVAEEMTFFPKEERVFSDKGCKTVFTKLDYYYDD

On to `COC(=O)C1N=C(c2ccc(OCCCO)cc2)N(c2ccccc2)O1` (stereo not given), for which the composite z-score is 1.91 in experiment [1]; 1.15 in experiment [2]; -0.0976 in experiment [3]; 0.992 in experiment [4]; 1.33 in experiment [5]; 1.76 in experiment [6]. For the same molecule, the composite z-score turned out to be 0.156 with Lefty1; 1.29 in experiment [8]; 0.924 in experiment [10]; 0.562 in experiment [15]; 0.308 in experiment [16]; 0.654 in the experiment with Torsin-1A (Homo sapiens) [17]. The composite z-score worked out at 0.328 with Torsin-1A (Homo sapiens) [18] and 0.664 in experiment [19]. For the same molecule, the z-score is 1.8 in [7]; -7.36 (inactive) in [9]; 0.255 (inactive) in experiment [11]; -0.787 (inactive) in experiment [12]; 0.353 (inactive) in [13]; 0.0512 (inactive) in experiment [14].

As for `COCCOC(=O)N1C(=O)[C@@]2(c3cc(C#CCNC(N)=O)ccc31)[C@H](c1ccc(O)cc1)N1[C@H](c3ccccc3)[C@H](c3ccccc3)OC(=O)[C@H]1[C@@H]2C(N)=O`, the composite z-score in [1] was -0.685; in experiment [2] it was -0.703; in experiment [3] it was -0.529; in [4], -1.39; in experiment [5], -1.91; in experiment [6], -0.93. Also, the composite z-score in the experiment on Lefty1 is -1.72; in [8], -1.18; in experiment [10] it was -0.503; in [15], -1.53; in experiment [16] it was -0.331; with Torsin-1A (Homo sapiens) [17] it was -0.57. Moreover, the figures for the composite z-score (with Torsin-1A (Homo sapiens) [18]; in experiment [19]) were -0.934 and -1.56, respectively. For the same molecule, the z-score in [7] was 0.902; in [9], -1.03 (inactive); in experiment [11], -0.522 (inactive); in experiment [12] it was 0.175 (inactive); in experiment [13] it was 0.224 (inactive); in experiment [14], 0.645 (inactive).

As to `O=C1C[C@@](C(=O)NCC(F)(F)F)(c2ccc([N+](=O)[O-])cc2)[C@@H](c2ccc(CO)cc2)N1CC12CC3CC(CC(C3)C1)C2`, the composite z-score in experiment [1] was 0.544; in [2], 1.2; in [3], 0.0423; in experiment [4], 0.348; in [5] it was 1.5; in experiment [6], 1.78. The composite z-score with Lefty1 was 0.634; in [8], 0.732; in experiment [10], 0.988; in experiment [15], 0.261; in experiment [16] it was 0.216; in the experiment with Torsin-1A (Homo sapiens) [17], 0.406. Moreover, the composite z-score came to 0.397 with Torsin-1A (Homo sapiens) [18] and 1.34 in [19]. The z-score in experiment [7] is -0.598; in experiment [9] it was 0.28 (inactive); in experiment [11], -5.79 (inactive); in experiment [12], -0.542 (inactive); in experiment [13], 0.324 (inactive); in experiment [14], -1.01 (inactive).

For `CN1C(=O)[C@@H]2[C@@H](CC(COc3ccccc3)=C([C@H](O)CCc3ccccc3)[C@@H]2CO)C1=O`, the composite z-score in experiment [1] was -0.203; in experiment [2] it was -0.438; in [3], -0.147; in experiment [4], -0.163; in experiment [5], 0.009; in experiment [6], 0.364. Moreover, the composite z-score was -0.0412 in the experiment with Lefty1; 0.488 in experiment [8]; -0.0336 in [10]; -0.448 in experiment [15]; -0.128 in experiment [16]; 0.762 in the experiment with Torsin-1A (Homo sapiens) [17]. For the same molecule, the composite z-score was 0.0706 with Torsin-1A (Homo sapiens) [18] and 0.497 in experiment [19]. Moreover, the z-score in experiment [7] was 2.02; in experiment [9] it was -1.4 (inactive); in experiment [11] it was -1.03 (inactive); in [12], 0.272 (inactive); in [13], 1.67 (inactive); in [14], -1.18 (inactive).

Turning to `C=C(C)C1CCC(C(O)C2C=CC3C(=O)N(C)C(=O)C3N2Nc2cc(OC)c(OC)c(OC)c2)CC1` (stereo not given), the composite z-score in experiment [1] was determined as 1.23; in experiment [2] it was 1.24; in [3], 0.573; in [4], 0.723; in experiment [5] it was 1.31; in [6], 0.425. The composite z-score in the experiment on Lefty1 is 0.677; in experiment [8] it was 0.504; in experiment [10], 0.109; in experiment [15], 0.889; in [16] it was 0.222; in the experiment with Torsin-1A (Homo sapiens) [17], -0.0834. The composite z-score was determined as 0.44 with Torsin-1A (Homo sapiens) [18] and 1.11 in experiment [19]. The z-score was 0.444 in experiment [7]; -1.07 (inactive) in experiment [9]; 0.454 (inactive) in [11]; 0.253 (inactive) in experiment [12]; 0.243 (inactive) in [13]; 0.516 (inactive) in experiment [14].

For the origin of these results see PubChem BioAssay.
